The values below come from the supplement of paper PMC6555819.

The subject of the first assay is RXRa homodimer (NR concentration 180 nM). Briefly: PBM binding z-score (relative to random genomic background probes); higher = stronger binding; sequences stand for … in GC…GCGATTGACAGCGTAGAATGAAGG
The gist of the method:
(§1)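 Regression normalization was applied to scanned fluorescence from custom Agilent 4×180K protein-binding microarrays. Before scanning, arrays were incubated 1 h with ligand-free nuclear receptor dimers, and binding was detected with antibodies against each partner (one per run). Binding z-scores use the random background probes as reference.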
In the case of CCTCCTAGGTCATGGTCAGCTAATCTACAGTATG, the PBM binding z-score stood at 2.93.

The sequence CCAGACAGGTGAAAGGTAACACAGTCTGGTACGC had a PBM binding z-score of 2.27.

The sequence AGAACGAGGGCAATGAGTTGATAGCGCGGGTGGC registered a PBM binding z-score of 0.602.

On to ATATGTAGGTTATCGGGTCAATCAGTTTGCGCAT, for which the PBM binding z-score was 3.75.

As to ACAGACAGATGAGTGAAGGTAACTCAGCTGGACG, the PBM binding z-score worked out at 0.367.

In the case of GCAGACAGGTGAAAAGCAGGTAACTCAGGGTGGC, the PBM binding z-score turned out to be 0.348.

For TCGAGTAGGTTACCAAGGGGGCATTCAGCTTTCT, the PBM binding z-score stood at 1.98.

Turning to GCGACTGGGGCAAAGCAGGTTACCAAAAGGTTGG, the PBM binding z-score turned out to be 0.52.

ATATGTAGGTTACATCCAGGTCATTCAGGCTATG registered a PBM binding z-score of 2.91.

Sequence CCTACTGGGCCAAATGTCATTGATTCCAATGCTC showed a PBM binding z-score of 0.124.

On to ACTGTTAGTTGACTTAGGGCAACCGATACGACGC, for which the PBM binding z-score came to 0.472.

Take ATCTAAAGGTCGAGGTGAGTATAGAGAAAGGGAA: the PBM binding z-score came to 4.82.

Consider CCTAGTTGGTCAAGGGCACACACGCTATAGGTAC, for which the PBM binding z-score was 0.726.

In the case of TCTTGTAGATCAACAGGAGGCTAAGAAAGATCGA, the PBM binding z-score was -0.111.

Consider TCATATAGGTAAACAGGTGAAAATCCGTAAGTTA, for which the PBM binding z-score came out at 1.52.

The sequence CGTCCAAGGTCTATGCTAGGTCAGTGAAAGCATT came in with a PBM binding z-score of 0.248.

CGTCCAAGGTCAAGGTCAGTGGAAGAGACTCGAA displayed a PBM binding z-score of 6.05.

Consider AGAATGAGGTTATTAAGTTCAGGGAATTGCGGTC, for which the PBM binding z-score stood at 2.52.

The sequence CCTTACGGGTCACTCCAGGTAATAGCATCGGAGT yielded a PBM binding z-score of 4.32.

ATCGAAAGGACGACGAGGTGAGTATACACCGTTT: the PBM binding z-score was 0.371.

In turn, CGTCCAAGGTCATAGGAGGTCAGTGAAGACAGAT gave a PBM binding z-score of 6.4.

As for GATACAGGGTCAAGGCCAGAGAACGCGTATTGAT, the PBM binding z-score was found to be 6.11.

Consider TCTATTAGTTGAAAGGCAACCGACGAGTCCGTTT, for which the PBM binding z-score stood at 0.759.

As for CCGACTGGGGCAAAGGTTACCATCCTCAGTACGA, the PBM binding z-score was 4.04.

In the case of TCTTGTAGATCAAGCAGGATAAGAAAGCCTGAGT, the PBM binding z-score is -0.0789.

The sequence AGACCGAGGGCACGCTGAGTTGATAGCAGAGTAG returned a PBM binding z-score of 1.31.

TCTAGTTGGTCACCGAGGTCACACACGACGGGTA had a PBM binding z-score of 5.06.

CGTGCAAGGTCAGCAGGTCAGTGAAAGCGACGTG had a PBM binding z-score of 5.2.

In turn, CCTCGCAGGACAACAGGAGGTCAGAGCTGCCAGA registered a PBM binding z-score of 1.86.

As for ATCTCTAGATAAAAGTTCAGTGAATCCCGAGGAT, the PBM binding z-score was determined as 0.778.

On to CCTAGCAGGCCAGGGTCAATCAAGCATTTCGCTT, for which the PBM binding z-score amounted to 4.06.

In turn, TCTTGTACATCAAAGGTTAAGAAAGCCGAAGCCT yielded a PBM binding z-score of 2.7.

The sequence ACTATTAGTTGAGACGAGGGCAACCGTTAGGTTG yielded a PBM binding z-score of 0.373.

AGAATGAGGTTATTAAGATCAGGCAATTGCGGTC yielded a PBM binding z-score of 1.65.

GCATATAGATAATACAAGGTGAAAGTCCGATTGT showed a PBM binding z-score of 0.586.

In turn, GCTTGTAGATCAAGGTTAGGAAAGACTAAGCTAA showed a PBM binding z-score of 0.0572.

Sequence AGAATGATGTTATTAAGATCAGGGAATTGCGGTC gave a PBM binding z-score of 0.203.

Turning to CCGACTGGGGCAAAGGTTACCATTCTCAGTACGA, the PBM binding z-score is 3.26.

ATATGTAGGTTATCGGGTCATTTAGTTTGCGCAT gave a PBM binding z-score of 3.5.

Take TCATATAGGTAAATGCTAGGTTAAAGTCCGATCT: the PBM binding z-score is 0.914.

A further assay deals with THRa:RXRa (NR concentration 90 nM, RXRa partner concentration 90 nM). The assay is described as above. The procedure, abridged: as §1
In turn, CCTCCTAGGTCATGGTCAGCTAATCTACAGTATG gave a PBM binding z-score of 3.09.

CCAGACAGGTGAAAGGTAACACAGTCTGGTACGC came in with a PBM binding z-score of 1.02.

With AGAACGAGGGCAATGAGTTGATAGCGCGGGTGGC, the PBM binding z-score is 0.756.

As for ATATGTAGGTTATCGGGTCAATCAGTTTGCGCAT, the PBM binding z-score came out at 3.3.

The sequence ACAGACAGATGAGTGAAGGTAACTCAGCTGGACG gave a PBM binding z-score of 0.16.

In turn, GCAGACAGGTGAAAAGCAGGTAACTCAGGGTGGC yielded a PBM binding z-score of 1.28.

The sequence TCGAGTAGGTTACCAAGGGGGCATTCAGCTTTCT registered a PBM binding z-score of 2.16.

The sequence GCGACTGGGGCAAAGCAGGTTACCAAAAGGTTGG gave a PBM binding z-score of 3.28.

Turning to ATATGTAGGTTACATCCAGGTCATTCAGGCTATG, the PBM binding z-score stood at 4.23.

For CCTACTGGGCCAAATGTCATTGATTCCAATGCTC, the PBM binding z-score was -0.237.

Turning to ACTGTTAGTTGACTTAGGGCAACCGATACGACGC, the PBM binding z-score was 1.51.

ATCTAAAGGTCGAGGTGAGTATAGAGAAAGGGAA: the PBM binding z-score came to 3.09.

CCTAGTTGGTCAAGGGCACACACGCTATAGGTAC had a PBM binding z-score of 1.09.

Take TCTTGTAGATCAACAGGAGGCTAAGAAAGATCGA: the PBM binding z-score is -0.56.

Take TCATATAGGTAAACAGGTGAAAATCCGTAAGTTA: the PBM binding z-score came to 0.866.

Take CGTCCAAGGTCTATGCTAGGTCAGTGAAAGCATT: the PBM binding z-score came out at 2.21.

CGTCCAAGGTCAAGGTCAGTGGAAGAGACTCGAA gave a PBM binding z-score of 4.21.

For the sequence AGAATGAGGTTATTAAGTTCAGGGAATTGCGGTC, the PBM binding z-score stood at 3.11.

Regarding CCTTACGGGTCACTCCAGGTAATAGCATCGGAGT, the PBM binding z-score stood at 4.97.

For ATCGAAAGGACGACGAGGTGAGTATACACCGTTT, the PBM binding z-score was 1.42.

Take CGTCCAAGGTCATAGGAGGTCAGTGAAGACAGAT: the PBM binding z-score came to 5.42.

In the case of GATACAGGGTCAAGGCCAGAGAACGCGTATTGAT, the PBM binding z-score stood at 3.3.

TCTATTAGTTGAAAGGCAACCGACGAGTCCGTTT returned a PBM binding z-score of 0.0956.

For CCGACTGGGGCAAAGGTTACCATCCTCAGTACGA, the PBM binding z-score amounted to 1.77.

For TCTTGTAGATCAAGCAGGATAAGAAAGCCTGAGT, the PBM binding z-score was -0.341.

AGACCGAGGGCACGCTGAGTTGATAGCAGAGTAG returned a PBM binding z-score of 1.77.

Regarding TCTAGTTGGTCACCGAGGTCACACACGACGGGTA, the PBM binding z-score came out at 4.2.

Consider CGTGCAAGGTCAGCAGGTCAGTGAAAGCGACGTG, for which the PBM binding z-score was 4.03.

On to CCTCGCAGGACAACAGGAGGTCAGAGCTGCCAGA, for which the PBM binding z-score turned out to be 2.51.

Consider ATCTCTAGATAAAAGTTCAGTGAATCCCGAGGAT, for which the PBM binding z-score came to 0.538.

In turn, CCTAGCAGGCCAGGGTCAATCAAGCATTTCGCTT had a PBM binding z-score of 3.05.

TCTTGTACATCAAAGGTTAAGAAAGCCGAAGCCT showed a PBM binding z-score of 1.48.

Sequence ACTATTAGTTGAGACGAGGGCAACCGTTAGGTTG came in with a PBM binding z-score of 2.62.

Sequence AGAATGAGGTTATTAAGATCAGGCAATTGCGGTC yielded a PBM binding z-score of 2.22.

GCATATAGATAATACAAGGTGAAAGTCCGATTGT displayed a PBM binding z-score of 2.26.

Regarding GCTTGTAGATCAAGGTTAGGAAAGACTAAGCTAA, the PBM binding z-score came to 0.576.

AGAATGATGTTATTAAGATCAGGGAATTGCGGTC returned a PBM binding z-score of 0.093.

For CCGACTGGGGCAAAGGTTACCATTCTCAGTACGA, the PBM binding z-score stood at 1.66.

Sequence ATATGTAGGTTATCGGGTCATTTAGTTTGCGCAT showed a PBM binding z-score of 3.3.

In the case of TCATATAGGTAAATGCTAGGTTAAAGTCCGATCT, the PBM binding z-score was 1.35.
